Screening results deposited in PubChem by Buhrlage Lab, Dana-Farber Cancer Institute and Novartis Institutes for BioMedical Research (Cambridge, Mass).
USP7 inh: inhibitors of human USP7 deubiquitinase. actives 0.3% (n = 47,000). inhibition, % at 20 µM. purified USP7, Ub-rhodamine cleavage fluorescence. AID 1645854
USP17 inh: human USP17-like deubiquitinase inhibition | AID 1645855 | inhibition, % at 50 µM | actives 6.5% (n = 47,000) | A8MUK1 | purified USP17, Ub-rhodamine cleavage fluorescence, 3 h
USP8 block: human USP8 deubiquitinase inhibition; P40818; inhibition, % at 20 µM; purified USP8, Ub-rhodamine cleavage fluorescence, 30 min; actives 4.2% (n = 47,000)
UCHL1 block: inhibitors of human UCHL1 deubiquitinase. purified UCHL1, Ub-rhodamine cleavage fluorescence. inhibition, % at 20 µM. actives 0.2% (n = 47,000). AID 1645859
Target sequence (P09936 whole entry, looked up): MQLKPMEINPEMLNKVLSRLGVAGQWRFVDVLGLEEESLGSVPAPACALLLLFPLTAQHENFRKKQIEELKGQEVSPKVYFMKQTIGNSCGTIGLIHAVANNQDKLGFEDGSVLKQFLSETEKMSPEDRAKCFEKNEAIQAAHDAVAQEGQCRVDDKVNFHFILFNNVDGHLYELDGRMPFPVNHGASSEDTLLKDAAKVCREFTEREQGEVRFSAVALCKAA
USP10 inh: human USP10 deubiquitinase inhibition; Q14694; purified USP10, Ub-rhodamine fluorescence, 60 min; inhibition, % at 20 µM; actives 1.1% (n = 47,000); AID 1645856
USP30 inh: human USP30 deubiquitinase inhibition; Q70CQ3; purified USP30, Ub-rhodamine cleavage fluorescence; inhibition, % at 25 µM; actives 5.3% (n = 47,000)
* = called active by the depositor; i = inactive; . = not tested or not shown. This is a sample that favours compounds with a hit; in the whole collection about 13% have one here. Rule as the data show it: active = inhibition above about 30%; inactive = the rest.

SMILES | USP7 inh | USP17 inh | USP8 block | UCHL1 block | USP10 inh | USP30 inh
COc1cnc(CSc2ncccn2)cc1OCC(=O)Nc1cccc(F)c1 | -4 | -7 | -61 | -3 | 3 | 32*
COC(=O)c1cc2c(ccn2C)n1Cc1ccc(F)cc1 | -98 | -15 | 52* | -13 | -9 | -372
CC(=O)c1sc(NS(=O)(=O)c2ccc(C)cc2)nc1-c1ccccc1 | 1 | 21 | 9 | -5 | 2 | 19
COc1cc(-c2nc3c(c(=O)c4ccccc4n3C)c(=O)n2Cc2ccco2)cc(OC)c1OC | 3 | -5 | 29 | 3 | 0 | -18
COc1ccc(CCC(=O)Nc2cccc3ccccc23)cc1OC | 3 | 1 | 26 | 3 | -2 | 26
CC(C)c1n[nH]c(=O)c2c1nnn2Cc1ccccc1F | -34 | 5 | 5 | 3 | 5 | 34*
COCCn1c(SCC(=O)Nc2ccc(NC(=O)c3ccco3)c(OC)c2)nc2ccccc2c1=O | 2 | -57 | 20 | 4 | -3 | -41
Cc1cccc(C(=O)N2CCN3Cc4ccccc4N(C)CC3C2)c1 (configuration not stated) | -146 | -177 | -244 | -153 | -9 | i
CCN(CC)C(=O)c1sc(NC(=O)c2cc(-c3ccccc3Cl)nc3ccccc23)c(C(N)=O)c1C | 8 | 13 | 47* | 5 | 44* | 5
O=C(NCc1cn2cc(Cl)ccc2n1)c1ccccc1 | -2 | -8 | -2 | -3 | -3 | -11
COc1ccc(NC(=O)N2CCn3cccc3C2c2ccc(F)cc2)cc1 (configuration not stated) | -35 | -64 | -186 | -23 | -9 | -485
Cc1nnc(-c2coc(S(=O)(=O)N3CCN(c4ccccc4F)CC3)c2)o1 | -4 | 20 | 6 | 2 | -5 | 39*
Cc1c(C(=O)N(C)Cc2ccco2)nnn1-c1cccc2c1CCN(CC1CC1)C2 | -3 | -12 | 11 | 1 | -2 | -30
Cc1nn(-c2ccc(Cl)cc2)c2[nH]c(=O)c(CNCc3cccs3)cc12 | 4 | 8 | 77* | -4 | 6 | i
O=C(CCCn1c(=O)c2sccc2n(CC(=O)NCCC2=CCCCC2)c1=O)NCc1ccc2c(c1)OCO2 | -1 | 50* | 4 | -3 | 15 | 20
O=C(CSc1cn(CC(=O)N2CCCCC2)c2ccccc12)Nc1ccc(Cl)cc1 | 6 | 38* | -1 | 1 | 6 | 27
O=C(COC(=O)c1ccc(NS(=O)(=O)c2ccc3c(c2)OCCO3)cc1)NCc1ccc(Cl)cc1 | 9 | 18 | 1 | 7 | 24 | 50*
O=C(Cn1ncc2c1-c1ccccc1OC2)Nc1ccc(F)c(Cl)c1 | 3 | -5 | -4 | 0 | 7 | 35*
NC(=O)c1ccc(Oc2ccc(Cl)cc2)nc1 | 3 | 32* | 0 | 1 | 2 | 30
CC(C)(C)n1ncc2c(=O)n(Cc3cccc([N+](=O)[O-])c3)cnc21 | -29 | -22 | 1 | 2 | 2 | 11
O=C1/C(=C/c2ccccc2)CC/C1=C\c1ccccc1 | 17 | 26 | 44* | 7 | 9 | 17
COc1cccc(NC(=O)COc2cccc(-n3cnnn3)c2)c1 | 2 | 0 | -4 | 0 | 0 | 12
Cc1ccc(NC(=O)Cn2cc(S(=O)(=O)c3ccccc3)c(=O)c3ccc(C)nc32)cc1 | -6 | 4 | 41* | -15 | -7 | i
O=C(C1CN(C(=O)COc2ccc3ccccc3c2)c2ccccc2O1)N1CCCCC1 (configuration not stated) | -5 | 10 | 25 | 6 | 8 | 29
c1ccc(-c2ccc(-c3nc(-c4ccncc4)no3)cc2)cc1 | -3 | -3 | -1 | -2 | -5 | -19
SMILES | USP7 inh | USP17 inh | USP8 block | UCHL1 block | USP10 inh | USP30 inh
COc1cccc(CC(=O)Nc2cc(F)c3nc(N4CCOCC4)ccc3c2)c1 | -3 | 58* | 72* | -1 | -4 | -96
O=C(c1cc2c(s1)CN(C1CCCC1)C2)N1CCCN(c2ncccn2)CC1 | -8 | 21 | 84* | 0 | -9 | -49
COc1ccccc1NC(=O)CN1C(=O)CC(c2ccccc2)S(=O)(=O)c2ccccc21 (configuration not stated) | 1 | 8 | -6 | 3 | -1 | 5
O=C(CCCCCn1c(=O)[nH]c2ccccc2c1=O)Nc1ccccc1Br | 1 | 16 | 18 | 0 | 9 | 35*
c1ccc(-c2cc(-c3nnc4c5ccccc5cnn34)[nH]n2)cc1 | 4 | 47* | 1 | 1 | 3 | 7
O=C(NCc1ccc(F)cc1)c1cn(CC2CCCO2)cc2c(=O)n(-c3ccccc3)nc1-2 (configuration not stated) | 0 | -2 | -2 | -1 | -4 | 0
Cc1ccc2nc(NC(=O)CSc3nnc(-c4ccncc4)n3C3CC3)sc2c1 | 2 | 57* | -1 | -1 | -2 | -25
COc1ccc2c(c1)C=C(C(=O)Nc1ccc(-n3cnnn3)cc1)C=CO2 | 24 | 39* | 15 | 11 | 17 | 33*
COc1ccccc1NC(=O)c1c(O)c2cccnc2n(-c2ccccc2)c1=O | 6 | 8 | 33* | 0 | -1 | 14
Cc1ccc(C(=O)/C=C/c2cn(CC(O)CN3CCN(C)CC3)c3ccccc23)cc1 (configuration not stated) | -59 | -122 | -91 | -66 | -3 | i
Cc1ccc(NC(=O)CC(C)S(=O)(=O)c2ccc3c(c2)NC(=O)CO3)cc1N(C)C (configuration not stated) | -1 | -16 | -31 | -3 | -3 | -25
O=C(NCc1ccc(C(F)(F)F)cc1)C1CCN(c2nc3nc[nH]c(=O)c3s2)CC1 | 0 | 42* | -8 | -1 | 2 | 14
C=C1CCC[C@]2(C)C[C@H]3OC(=O)C(CN4CCCCC4CC)[C@H]3CC12 (some centres not stated) | 6 | -1 | -4 | 0 | 8 | 40*
Cc1cccc(NC(=O)Cn2c(=O)n(-c3cc(C)cc(C)c3)c(=O)c3sccc32)c1 | 5 | 12 | 25 | 2 | 19 | 24
COc1c2c(nc3ccccc13)OC([C@@](C)(O)COC(C)=O)C2 (some centres not stated) | 4 | 0 | -1 | -1 | 0 | 0
COc1ccc(-c2ccc(NS(=O)(=O)c3ccc(F)cc3)cc2)nn1 | 6 | 9 | 4 | 1 | 2 | 18
CC(=O)NC(Cc1ccccc1)C(=O)NC1CCN(c2nc(C)cc(C)c2C#N)CC1 (configuration not stated) | -1 | -14 | -5 | -3 | -8 | -28
O=C1CC(C(=O)Nc2ccccc2F)n2ncc(-c3ccccc3)c2N1 (configuration not stated) | -2 | 44* | 23 | 1 | 5 | 8
Cc1cc(=O)[nH]c(C2CN(C(=O)c3ccc4nc(C)[nH]c4c3)CCO2)n1 (configuration not stated) | 0 | 1 | -7 | -2 | -2 | -3
